Screens (PubChem)
Shiga inhibitor: Shiga toxin inhibition; Vero cells, Shiga toxin protein synthesis inhibition reporter; inhibition, % at 38.7 µM; AID 2315; 290,000 tested, 9.2% active; in the data active means inhibition mostly above about 28%, no sharp cut-off; inactive means mostly below about 43%
HCV inhibitor: HCV inhibition; Huh7.5.1 HCVcc-Cre infection, luciferase reporter, 44 h; Potency, µM (series often up to 41.8 µM), most hits filed as inhibitors; 340,000 tested, 3.4% active; AID 651820
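Cells seeded at 1,000/well and cultured 4 h, then compounds added followed by HCVcc-Cre virus (~0.5 moi). After 44 h further culture, luciferase substrate was added, plates held 15 min at room temperature, and luminescence read for 15 sec.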
AMA1-RON2 inh: inhibitors of Plasmodium falciparum AMA1-RON2 interaction. AlphaScreen AMA1-biotinylated RON2 peptide binding. Potency, µM (top dose mostly 58.2 µM), usual class: inhibitors. 360,000 tested, 0.2% active. AID 720542; further: nearly all actives have a fitted effect of over 45% in size
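AMA1 (3D7) with his tag at 25 nM final met compounds first, then biotinylated RON2 peptide at 25 nM; detection used donor plus acceptor beads, 10 µg/mL apiece, read by AlphaScreen after 30 min at room temperature.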
Pf growth 48h: P. falciparum growth inhibition at 48 hours (one generation). 310,000 tested, 5.9% active. Potency, µM (doses to about 28.7 µM), usual class: inhibitors. AID 504832. P. falciparum luciferase growth in erythrocytes, 48 h
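Luminescence readout; reporter = integrated firefly luciferase in P. falciparum. RBC culture at 2% hematocrit, 0.1% parasitemia final, 37 C/5% CO2; decreased signal taken as growth inhibition.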
Pf growth 96h: inhibits malaria parasite growth, 96 h. P. falciparum luciferase reporter growth, 96 h. Potency, µM (top dose mostly 28.7 µM), most hits filed as inhibitors. 320,000 tested, 6.9% active
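P. falciparum expressing integrated firefly luciferase grown in erythrocytes (2% hematocrit, 0.05% parasitemia final) with compounds for 96 hours at 37 C, 5% CO2. Growth inhibition read as loss of luminescence after adding luciferase detection reagent.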
CHX counter: affects cycloheximide protein synthesis inhibition readout, counter-screen | cell reporter, cycloheximide protein synthesis inhibition counterscreen | max response, % | 300,000 tested, 12% active; in the data active means max response mostly above about 13%, no sharp cut-off; inactive means mostly below about 14%; further: read at 38.3 µM for the half of the compounds with a filed dose
Large screens that a line does not name were inactive. Sampled rows, rich in hits. Any-hit rate of the full collection: about 21%. Unless noted, the call rests on the fitted dose curve; in most records, active means well fitted curve in the direction sought with a large enough effect; inconclusive means small, poorly fitted or top-dose-only effect, or another doubt; inactive means no such curve, though single readings can be large; an effect the other way counts as inactive or inconclusive.

CCOC(=O)c1ccc(NC(=O)Cn2ncc(Cl)c(Cl)c2=O)cc1	HCV inhibitor inconclusive, Pf growth 48h inconclusive
CC(C)N1C/C(=C/c2cccnc2)C(=O)/C(=C/c2cccnc2)C1	HCV inhibitor inconclusive, Pf growth 48h 13µM, CHX counter 21
CCC(=O)Nc1ccc(C(=O)Cn2ncc(Cl)c(Cl)c2=O)cc1	Shiga inhibitor 54, HCV inhibitor inconclusive, CHX counter 46
Cc1ccc(-c2nnn(CC(=O)NC3CCN(Cc4ccccc4)CC3)n2)cc1	HCV inhibitor 22µM, Pf growth 48h inconclusive
Cc1ccc(OCCOc2ccc(S(=O)(=O)N3CCCC3)cc2C(N)=O)cc1	none (no result: Shiga inhibitor, CHX counter)
COC(=O)c1cn(NC(=O)c2cc(OC)cc(OC)c2)c(=O)c2ccccc12	none
COC(=O)c1cn(NC(=O)c2ccncc2)c(=O)c2ccccc12	Pf growth 96h 5.9µM
COc1ccc2c(c1OC)C(=O)OC2Nc1nc(-c2cccc([N+](=O)[O-])c2)cs1 (centres undefined)	Shiga inhibitor 43, CHX counter 57
C=C1c2cccc(O)c2C(=O)C2C(=O)[C@]3(O)C(=O)C(C(N)=O)C(=O)[C@@H](N(C)C)[C@@H]3[C@@H](O)[C@H]12 (some centres undefined)	AMA1-RON2 inh 0.891µM (no result: Shiga inhibitor, Pf growth 48h, Pf growth 96h, CHX counter)
Cc1ccc(NC(=O)C(c2ccccc2)N2CCN(CC(=O)N3CCOCC3)CC2)cc1 (centres undefined)	Pf growth 48h inconclusive (no result: Shiga inhibitor, CHX counter)
Cc1c(Cl)cccc1NC(=S)NCCC(C)C	none
C/C(=N\Nc1ccc([N+](=O)[O-])cc1)c1ccc(N2CCOCC2)cc1	HCV inhibitor inconclusive
COC(=O)c1cn(NC(=O)c2cc(OC)c(OC)c(OC)c2)c(=O)c2ccccc12	Pf growth 96h 3.3µM
Cc1ccc(NC(=O)CNC(=O)N2CC(=O)Nc3ccccc32)cc1F	none
CN(C)[C@@H]1C(=O)C(C(N)=O)=C(O)[C@]2(O)C(=O)C3=C(O)c4c(O)ccc(Cl)c4[C@](C)(O)[C@H]3C[C@@H]12	Pf growth 96h inconclusive (no result: Shiga inhibitor, HCV inhibitor, AMA1-RON2 inh, CHX counter)
CC1(C)CC(=O)C2=C(C1)OC(N)=C(C#N)C2c1ccoc1 (centres undefined)	none
Cc1ccc(NC(=O)OCc2ccccc2S(C)=O)cc1 (centres undefined)	Pf growth 96h inconclusive, CHX counter 30
CCc1ccc(C(=O)NNC(=O)c2cc(S(=O)(=O)N(C)C)ccc2N2CCCC2)cc1	HCV inhibitor inconclusive
Cc1[nH]n(-c2nc(-c3cccc([N+](=O)[O-])c3)cs2)c(=O)c1C	Shiga inhibitor 54, CHX counter 37
COc1ccc(NC(=O)CSc2nc(N)c(C(=O)Nc3ccc(N(C)C)cc3)s2)cc1	Shiga inhibitor 124, HCV inhibitor inconclusive (no result: Pf growth 96h)
COc1ccc(NC(=S)NNC(=O)c2ccco2)c(OC)c1	none (no result: Shiga inhibitor, Pf growth 48h, Pf growth 96h, CHX counter)
CC1(C)CC(=O)C2=C(C1)OC(N)=C(C#N)C2c1cccc(OC(=O)c2ccco2)c1 (centres undefined)	Pf growth 96h 2.9µM
CC(=O)Nc1c(C)nn(-c2ccc(C)c(C)c2)c1C	none
CCCCCCCCN1C(=O)[C@H](CC(=O)N2CCN(C(=O)C3CC3)CC2)C[C@@]2(C(=O)OCC)CCCC=C12	none (no result: Shiga inhibitor, HCV inhibitor, Pf growth 48h, Pf growth 96h, CHX counter)
Cc1ccc(-n2nc(C)c(NC(=O)CCl)c2C)cc1C	Shiga inhibitor 101, HCV inhibitor 3.5µM, Pf growth 48h 4.1µM, CHX counter 33
Cc1cc(C(=O)N2CCC2(C)C(=O)NS(=O)(=O)c2ccccc2Cl)nn1C (centres undefined)	none (no result: Shiga inhibitor, HCV inhibitor, Pf growth 48h, Pf growth 96h, CHX counter)
CC(C)NC(=O)C1C(c2ccc(C(F)(F)F)cc2)=Nc2ccccc2N1C(=O)c1cccc(C(F)(F)F)c1 (centres undefined)	none (no result: Shiga inhibitor, HCV inhibitor, Pf growth 48h, Pf growth 96h, CHX counter)
COc1cc(C2c3cc4c(cc3OC(C)(N3CCCC3)C2C)OCO4)cc(OC)c1OC (centres undefined)	HCV inhibitor inconclusive (no result: Shiga inhibitor, Pf growth 48h, Pf growth 96h, CHX counter)
O=C1/C(=C\c2cccnc2)N2CCC1CC2	AMA1-RON2 inh inconclusive, Pf growth 48h inconclusive, Pf growth 96h 9.3µM
CCOC(=O)Cn1c(-c2cccnc2)nc(-c2ccccc2)c1-c1ccccc1	Pf growth 48h 4.1µM, Pf growth 96h 2.3µM
COc1ccc(/C=N/NC(N)=S)cc1OC(=O)c1cccc2ccccc12	Shiga inhibitor 56, HCV inhibitor inconclusive, Pf growth 48h inconclusive, Pf growth 96h inconclusive, CHX counter 23
C/C(=N/Nc1ccccc1[N+](=O)[O-])c1ccc(C)c([N+](=O)[O-])c1	Pf growth 48h inconclusive, CHX counter 16
C[C@@H]1c2cccc(O)c2C(O)=C2C(=O)[C@@]3(O)C(O)=C(C(N)=O)C(=O)[C@@H](N(C)C)[C@@H]3[C@@H](O)[C@@H]21	Pf growth 48h 7.57µM, Pf growth 96h 1.51µM (no result: Shiga inhibitor, HCV inhibitor, AMA1-RON2 inh, CHX counter)
C/C(=N\NC(=O)c1cccnc1)c1ccc(C)c([N+](=O)[O-])c1	none
C[C@@H](CN1C2=NC[C@H](Cc3ccccc3)N2C[C@H]1Cc1ccc(O)cc1)NC(=O)CCC1CCCCC1	Pf growth 48h inconclusive, Pf growth 96h 14.7µM
CSc1nnc(-c2ccccc2)o1	none
C[C@H]1c2cccc(O)c2C(O)=C2C(=O)[C@]3(O)C(O)=C(C(N)=O)C(=O)[C@@H](N(C)C)C3[C@@H](O)C21 (some centres undefined)	Pf growth 48h 3.7µM, Pf growth 96h 0.415µM (no result: Shiga inhibitor, CHX counter)
C#CCn1c(S(=O)(=O)Cc2ccc(C)cc2)nc(-c2ccccc2)c1-c1ccccc1	HCV inhibitor inconclusive, Pf growth 48h inconclusive, Pf growth 96h inconclusive
Cc1ccc(C(C)C)cc2c(C)ccc1-2	HCV inhibitor 35µM, Pf growth 96h inconclusive (no result: Shiga inhibitor, CHX counter)
O=C([O-])c1ccccc1-[n+]1c(-c2ccccc2)cc(-c2ccccc2)cc1-c1ccccc1	Pf growth 48h 12µM, Pf growth 96h 4.7µM (no result: Shiga inhibitor, CHX counter)
COc1ccc(C[C@H]2CN3C(=NC[C@@H]3Cc3ccccc3)N2C[C@H](C)NC(=O)CCC2CCCCC2)cc1	Pf growth 48h 1.65µM, Pf growth 96h 2.62µM (no result: HCV inhibitor, AMA1-RON2 inh)
CCOC(=O)Cn1c(=O)c2c(nc(Br)n2Cc2ccccc2Cl)n(C)c1=O	HCV inhibitor inconclusive, Pf growth 48h inconclusive
[O-]c1ccccc1-[n+]1c(-c2ccccc2)cc(-c2ccccc2)cc1-c1ccccc1	HCV inhibitor 6.3µM, Pf growth 48h 1.3µM, Pf growth 96h 0.33µM (no result: Shiga inhibitor, CHX counter)
CSc1ccc(-c2nnn(CC(=O)NCc3ccccc3)n2)cc1	CHX counter 11 (no result: Pf growth 96h)
CC(C)N1CC2=C(OC(N)=C(C#N)C2c2cccnc2)/C(=C/c2cccnc2)C1 (centres undefined)	Pf growth 48h inconclusive
O=C(N/N=C/c1ccc([N+](=O)[O-])o1)c1cc(-c2ccncc2)nc2ccccc12	HCV inhibitor 10µM, Pf growth 48h inconclusive, Pf growth 96h 0.928µM
CN(C)C1C(=O)C(C(N)=O)=C(O)C2(O)C(=O)C3=C(O)c4c(O)cccc4C(C)(O)C3C(O)C12 (centres undefined)	AMA1-RON2 inh inconclusive, Pf growth 48h inconclusive, Pf growth 96h 2.62µM
O=[N+]([O-])c1cc(-c2ccccc2)cc([N+](=O)[O-])c1O	none (no result: Shiga inhibitor, Pf growth 48h, Pf growth 96h, CHX counter)
CC(C)C[C@H](NC(=O)c1[nH]cnc1C(=O)Nc1ccc(Cl)cc1)C(=O)OC(C)(C)C	Pf growth 48h 13.1µM, Pf growth 96h 13.1µM
CC(=O)c1cccc(Nc2nc(-c3cccc([N+](=O)[O-])c3)cs2)c1	Shiga inhibitor 103, HCV inhibitor 2.2µM, CHX counter 38
CC(NC(=O)c1cccc2c1Oc1ccccc1S2)C(=O)O (centres undefined)	none (no result: Shiga inhibitor, HCV inhibitor, Pf growth 48h, Pf growth 96h, CHX counter)
